# Laboratory results from PubChem BioAssay AID1626 (SRMLSC, 2009).
# Out of some 220,000 compounds screened, about 2,000 (0.91%) were called active. Another 2% or so got no clear call; they are omitted. No stated cut-off is given here; in the data, inconclusive means inhibition above about 80% without an active follow-up result; inactive means below that; test concentration not stated here. A selection follows. Entries with a potency or affinity are not part of this list.
# Test: M. tuberculosis H37Rv growth inhibitors, H37Rv strain (AID 1626);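 further: bacteria incubated seven days before Alamar blue readout; 0% = bacteria only wells and 100% = bacteria with antibiotic wells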
# Details: stronger effect = higher value, concentration not given here
row,Structure (SMILES),inhibition
1,CCCCCCn1c(CN2CCN(C(=O)OCC)CC2)nc2c1c(=O)n(C)c(=O)n2C,6.21% (inactive)
2,CCOc1ccc(OC(=O)c2cccnc2)cc1,1.09% (inactive)
3,CCCCCCCOC(=O)c1ccc(OC(=O)c2cccnc2)cc1,8.62% (inactive)
4,CCCCCCOC(=O)c1ccc(OC(=O)c2cccnc2)cc1,74.1% (inactive)
5,O=C(Oc1cccc(Br)c1)c1cccnc1,13.2% (inactive)
6,O=C(Oc1ccc([N+](=O)[O-])cc1)c1cncc(Br)c1,10.3% (inactive)
7,CCCCOc1ccc(OC(=O)c2cccnc2)cc1,6.86% (inactive)
8,O=C(Oc1ccc(Br)cc1)c1cncc(Br)c1,-0.78% (inactive)
9,COc1ccc(OC(=O)c2cccnc2)cc1,0.67% (inactive)
10,Cc1cccc(NC(=O)c2sc(Cl)nc2-c2ccccc2)c1,8.83% (inactive)
11,COc1cccc(CC2(CO)CCCN(Cc3ccc4c(c3)OCCO4)C2)c1 (centres undefined),4.07% (inactive)
12,Cc1nc2cc(Cl)c([N+](=O)[O-])cc2s1,7.87% (inactive)
13,CC(C)Oc1ccc(CCc2nnc(SC(C)C(=O)O)n2-c2ccccc2)cc1 (centres undefined),2.62% (inactive)
14,CCc1ccccc1N1C[C@@]23C=C[C@@H](O2)C(C(=O)OCC(C)C)[C@H]3C1=O (some centres undefined),-0.48% (inactive)
15,CCCCn1nc2cc(C(=O)N(CC)c3ccc(OC)cc3)ccc2c1OCC,0.26% (inactive)
16,CN(C)c1ccc(C(=S)N2CCN(c3ccc([N+](=O)[O-])cc3)CC2)cc1,9.45% (inactive)
17,COc1cc(NS(=O)(=O)c2ccc(NC(C)=O)cc2)ncn1,6.36% (inactive)
18,COc1cc(NS(=O)(=O)c2ccc(N)cc2)nc(OC)n1,14.8% (inactive)
19,O=C(CCC(=O)OCCCC(F)(F)C(F)(F)F)NC1CCCCC1,-2.21% (inactive)
20,COc1ccccc1NC(=O)c1[nH]c(C)c(C(C)=O)c1C,-2.28% (inactive)
21,Cc1nc(-c2ccccc2)sc1C1(C)CC(c2ccc([N+](=O)[O-])cc2)=NO1 (centres undefined),-6.22% (inactive)
22,CCN(CC)S(=O)(=O)c1cccc(-c2nnc(SCc3nc4ccccc4s3)o2)c1,2.86% (inactive)
23,Brc1ccccc1-c1nnc(SCc2nc3ccccc3s2)o1,36% (inactive)
24,COc1ccc(/C=C/C(=O)c2ccc(NC(=O)c3cccs3)cc2)cc1OC,5.93% (inactive)
25,C/C(=N\NC(=O)CC(C)C)c1ccc(Cl)c(Cl)c1,-0.71% (inactive)

row,Structure (SMILES),inhibition
1,COc1ccc(CNCC(O)(c2ccccc2)c2ccc(Cl)cc2)cc1 (centres undefined),-0.19% (inactive)
2,OC(CNCc1ccc(Cl)cc1)(c1ccccc1)c1ccc(F)cc1 (centres undefined),-2.55% (inactive)
3,Cc1ccc(S(=O)(=O)Nc2c(C)nn(C)c2C)cc1,-3.98% (inactive)
4,Cc1cc(C)n(C(=O)CCC(=O)Nc2ccc(C)c(C)c2)n1,-4.23% (inactive)
5,Cc1[nH]c2ccccc2c1NC(=O)CN1CCN(c2cccc(C(F)(F)F)c2)CC1,8.35% (inactive)
6,COc1ccc(-c2ncnc(C(F)(F)F)c2-c2csc(C)n2)c(O)c1,-3.59% (inactive)
7,O=C(NCc1ccco1)c1ccc(COc2ccc(Cl)cc2)cc1,15.4% (inactive)
8,Nc1ccc(OCc2ccccc2)cc1,78.2% (inactive)
9,O=c1c2ccccc2nc2n1CCCS2,-15.7% (inactive)
10,N#Cc1c(-c2ccc(Cl)cc2)nc2n(c1=O)CCCS2,-3.54% (inactive)
11,O=c1c(C(c2ccc(Cl)cc2)c2c(O)nc3n(c2=O)CCCS3)c(O)nc2n1CCCS2,-3.6% (inactive)
12,Cc1sc2nc3n(c(=O)c2c1C)CCCS3,-3% (inactive)
13,COc1ccc(C(=O)NCCNc2ccccc2[N+](=O)[O-])cc1,-4.94% (inactive)
14,O=C(COC(=O)Cn1cnc2ccccc21)NCCc1ccc(Cl)cc1,-3.57% (inactive)
15,Cc1cccc(CN2C(=O)[C@H]3Cc4c([nH]c5ccccc45)C(C)(C)N3C2=O)c1,17.7% (inactive)
16,CC1(C)c2[nH]c3ccccc3c2C[C@@H]2C(=O)N(Cc3ccccc3)C(=O)N21,2.35% (inactive)
17,C=CCn1c(=O)c2c(C)c(C)sc2n2c(Nc3ccccc3)nnc12,-3.44% (inactive)
18,O=C(CNc1cccc(Cl)c1)NNC(=S)NCc1ccccc1,-0.97% (inactive)
19,COC(=O)/C=c1/sc2n(c1=O)CCN=2,-5.21% (inactive)
20,CSc1ccc(CN2CCCC(CO)(Cc3ccccc3)C2)cc1 (centres undefined),-4.33% (inactive)
21,Cc1c(C(=O)O)sc2ncn(C)c(=O)c12,-6.12% (inactive)
22,CCn1cnc2sc(C(=O)O)c(C)c2c1=O,-6.48% (inactive)
23,CCn1cnc2sc(C(=O)Nc3ccccc3OC)c(C)c2c1=O,2.12% (inactive)
24,Cc1ccc(OCCn2cnc3sc(C(N)=O)c(C)c3c2=O)cc1,11.2% (inactive)
25,Cc1ccc(CC(=O)NCc2ccc3c(c2)OCO3)cc1,23.6% (inactive)

row,Structure (SMILES),inhibition
1,O=C(O)C1(P(=O)(c2ccc(Cl)cc2)c2ccc(Cl)cc2)CC1,1.34% (inactive)
2,CCc1ccc(OCC2c3cc(OC)c(OC)cc3CCN2C(=S)NCCOC)cc1 (centres undefined),0.42% (inactive)
3,CSc1nnc(CNC(=O)c2ccccc2)n1-c1cccc(C)c1,-0.55% (inactive)
4,O=C(O)c1ccccc1N1C(=O)C2C3CCC(C3)C2C1=O (centres undefined),-3.82% (inactive)
5,CSC1=NCCN1C(=O)c1c(F)cccc1Cl,1.18% (inactive)
6,Cc1ccc(S(=O)(=O)N2CCOCC2)cc1C(=O)NCc1ccco1,-8.9% (inactive)
7,Cc1cc2ccccc2n1CCNC(=O)COc1ccccc1,13.1% (inactive)
8,O=C(COc1ccc2ccccc2c1)NCCn1ccc2ccccc21,9.42% (inactive)
9,Cc1nn(CC(=O)Nc2ccc3c(c2)nc2n3CCN(C3CCCCC3)C2)c(=O)c2ccccc12,-1.06% (inactive)
10,Cc1nn(Cc2ccc(Cl)c(Cl)c2)c(C)c1NC(=O)c1noc2c1CCCCC2,-6.28% (inactive)
11,COc1ccc(C(=O)CSc2nnc3ccc(-c4ccccn4)nn23)cc1,2.65% (inactive)
12,CCCc1nc(SCC(=O)c2ccc(F)cc2)c2ccccc2n1,8.42% (inactive)
13,Cn1c(SCC(=O)c2ccc(F)cc2)nc2cccnc21,3.26% (inactive)
14,Cc1nc2ccccc2nc1SCC(=O)c1ccccc1,8.55% (inactive)
15,COc1ccc(C(=O)CSc2nnc(-c3ccccn3)n2Cc2ccco2)cc1,-7.14% (inactive)
16,Cc1nc(-c2ccccn2)nc(SCC(=O)N2CCOCC2)c1Cl,3.81% (inactive)
17,Cc1ccc(NC(=O)COC(=O)c2ccc([N+](=O)[O-])o2)cc1S(=O)(=O)N1CCCCC1,8.45% (inactive)
18,O=C1c2ccccc2C(=O)N1CN(C(=O)c1ccccc1)c1ccc(O)cc1,-0.6% (inactive)
19,Cc1cccnc1CCNC(=O)CCc1nnc(-c2ccccc2)o1,5.3% (inactive)
20,CCCN1CCN(C(=O)c2ccc(Sc3ccc(C)cc3)c(NC(C)=O)c2)CC1,3.99% (inactive)
21,CC(C)(C)c1ccccc1OCCCCN1CCCC1,6.1% (inactive)
22,CC(C)(C)c1ccccc1OCCN1CCCC1,-0.65% (inactive)
23,CNC(=O)NC(=O)COC(=O)c1ccc(-n2c(C)ccc2C)cc1,20.2% (inactive)
24,CCOc1ccc(NC(=O)CSc2nnc(C3CC3)n2C)cc1,27.2% (inactive)
25,Cc1ccc(S(=O)(=O)N(CCCO)Cc2cc3c(C)ccc(C)c3[nH]c2=O)cc1,-4.12% (inactive)

row,Structure (SMILES),inhibition
1,c1ccc(CC2CCN(c3nc4ccccc4n4nnnc34)CC2)cc1,12.1% (inactive)
2,c1ccc(CN2CCN(c3nc4ccccc4n4cnnc34)CC2)cc1,6.21% (inactive)
3,O=C(Nc1cccc(C(F)(F)F)c1)C1CCCN1S(=O)(=O)c1cccc2cccnc12 (centres undefined),-8.3% (inactive)
4,CCCNC(=O)c1ccc2c(=O)c(O)c(-c3ccc(OC)cc3)[nH]c2c1,-8.43% (inactive)
5,CCO[C@@H]1OC(C(=O)O)=C[C@H](C2CCCCC2)[C@H]1CCCO,6.74% (inactive)
6,CCCCOC(=O)Nc1ccc(C(=O)OC)cc1,-7.29% (inactive)
7,CCCOC(=O)c1ccc(NC(=O)c2cc(OC)c(OC)c(OC)c2Br)cc1,-1.63% (inactive)
8,COc1ccc(NC(=O)c2ccc(Br)o2)cc1,-11.7% (inactive)
9,CCN(CC)c1ccc(NC(=O)c2ccc(Br)o2)cc1,-1.94% (inactive)
10,CCCCOC(=O)Nc1cccc(C(=O)OCC)c1,4% (inactive)
11,CCCCOC(=O)Nc1ccc(C(N)=O)cc1,-2.7% (inactive)
12,CCOC(=O)NCCOC(=O)Nc1ccc(Cl)cc1,2.79% (inactive)
13,CCOC(=O)c1ccc(NC(=O)c2cc(OC)c(OC)c(OC)c2Br)cc1,30.9% (inactive)
14,O=C1CCC2c3ccc4ccccc4c3CCN12 (centres undefined),-9.72% (inactive)
15,O=C(O)c1ccccc1C(=O)NCc1cccnc1,-5.59% (inactive)
16,COc1ccc(-n2c(NN)nc3sc4c(c3c2=O)CCCC4)cc1,9.05% (inactive)
17,COc1ccc(-n2c(C)nc3sc4c(c3c2=O)CCC4)cc1,-4.02% (inactive)
18,CNC(C)C#Cc1ccc2c(=O)c3cc(C)c(C)cc3oc2c1 (centres undefined),-0.56% (inactive)
19,Cn1nc(C(=O)OCC(=O)Nc2ccc(S(N)(=O)=O)cc2)c2ccccc2c1=O,4.62% (inactive)
20,COc1ccc(CCNC(=O)CSCc2ccc(F)cc2)cc1OC,-4.44% (inactive)
21,Cc1ccccc1OC(=O)CCC(=O)OCCCC(F)(F)C(F)(F)F,-4.35% (inactive)
22,COCCCN1CCN(C2Cc3ccccc3Sc3ccc(Cl)cc32)CC1 (centres undefined),54.7% (inactive)
23,c1ccc2c(c1)CC(N1CCCCC1)c1ccccc1N2 (centres undefined),-6.95% (inactive)
24,CCc1nnc(NC(=O)CSc2nc3cc4c(cc3cc2CC)OCCO4)s1,7.01% (inactive)
